# Results: PubChem BioAssay
# The other results are listed elsewhere or left out. Activity calls are given as the source filed them. Unless noted, how the calls were made is not given here.
# Experiments:
# [1] = target: PEG-3 (UniProt Q6IN02); assay: inhibition of PEG-3 promoter-driven reporter – cell-based, HeLa, luciferase, CREF/GAPDH counter-screen panel, dose response (AID 624167); settings: HeLa PEG-Prom luciferase reporter, overnight, CREF/GAPDH counter-screens; run 1, dose range 1, at 100 µM (top of the series)
# Chain of PEG-3 (Q6IN02 whole entry, looked up, the tested form may be a part): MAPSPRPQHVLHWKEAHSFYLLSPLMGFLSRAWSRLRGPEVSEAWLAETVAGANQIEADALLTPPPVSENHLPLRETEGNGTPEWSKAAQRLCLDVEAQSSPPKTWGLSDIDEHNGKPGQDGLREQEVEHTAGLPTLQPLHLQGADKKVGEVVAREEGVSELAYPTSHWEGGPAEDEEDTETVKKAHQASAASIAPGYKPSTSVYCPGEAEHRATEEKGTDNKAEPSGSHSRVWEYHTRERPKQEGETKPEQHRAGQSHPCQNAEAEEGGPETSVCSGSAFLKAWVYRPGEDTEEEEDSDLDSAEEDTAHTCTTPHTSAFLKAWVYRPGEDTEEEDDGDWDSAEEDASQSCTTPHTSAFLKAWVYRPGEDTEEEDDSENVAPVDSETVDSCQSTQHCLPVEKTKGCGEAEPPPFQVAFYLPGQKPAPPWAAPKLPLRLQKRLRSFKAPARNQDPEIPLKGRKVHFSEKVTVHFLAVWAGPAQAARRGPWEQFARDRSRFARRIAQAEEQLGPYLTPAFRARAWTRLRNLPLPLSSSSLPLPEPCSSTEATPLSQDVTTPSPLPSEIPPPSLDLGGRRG
# [2] = target: PEG-3 (UniProt Q6IN02); assay: as above; settings: HeLa PEG-Prom luciferase reporter, overnight, CREF/GAPDH counter-screens; run 2, dose range 1, at 100 µM (top of the series)
# [3] = target: Carboxy-terminal domain RNA polymerase II polypeptide A small phosphatase 1 (Homo sapiens) (UniProt Q9GZU7); assay: SCP1 melting temperature change from compounds – biophysical, differential scanning fluorimetry, orthogonal assay for Scp-1 inhibitor project, confirmation (AID 540329;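 active means substances whose mean melting-temperature shift, as a percentage of the reference inhibitor's shift, reaches about 5.3%, limit read from the data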;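 further: 0% = Tm of DMSO wells and 100% = Tm with sodium orthovanadate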); settings: Recombinant SCP1, Sypro Orange thermal shift Tm; at 40 µM; stronger effect = higher value
# Chain of Carboxy-terminal domain RNA polymerase II polypeptide A small phosphatase 1 (Homo sapiens) (Q9GZU7 76-261 limits assumed): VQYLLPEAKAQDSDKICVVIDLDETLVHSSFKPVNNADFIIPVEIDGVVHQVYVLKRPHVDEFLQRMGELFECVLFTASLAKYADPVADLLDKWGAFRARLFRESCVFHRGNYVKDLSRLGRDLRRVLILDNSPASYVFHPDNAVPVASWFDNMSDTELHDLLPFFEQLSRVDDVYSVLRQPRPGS
# [4] = NF-kB reporter suppression in CF airway cells – cell-based, GFP fluorescence, single concentration, confirmation (AID 602472; in the data active means inhibition above about 40%;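 further: stimulus PAF is a Pseudomonas aeruginosa filtrate and not platelet activating factor; plate controls were DMSO wells with stimulus for no effect and unstimulated DMSO wells for full effect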); settings: KKLEB CF airway cells, PAF-induced NF-kB-GFP fluorescence, overnight; at 5 µM; stronger effect = higher value
# [5] = HIF-2a driven luciferase blockers, single dose – luminescence, 786-0 RCC cells, confirmation (AID 651580;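 active means mean inhibition across four replicates of at least 40 percent at the single tested concentration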); settings: HIF-2a luciferase reporter luminescence, overnight, at 18.8 µM, stronger effect = higher value
# [6] = HIF-1a luciferase reporter signal reduction – MiaPaCa-2 cells, single concentration, counter-screen for HIF-2a inhibitor project, confirmation (AID 651589;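 active means mean inhibition of the reporter signal across four replicates at the single tested dose of 50% or more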); settings: MiaPaCa-2 HIF-1a luciferase reporter, desferoxamine, overnight; at 18.8 µM; stronger effect = higher value
# [7] = Brca1-Bard1 BiLC signal decrease – luminescence, single concentration, counter-screen for Mdm2/MdmX interaction inhibitor project, confirmation (AID 504668); settings: Brca1/Bard1 bimolecular luciferase complementation counterscreen, at 8 µM, stronger effect = higher value
# [8] = target: Tumor necrosis factor receptor superfamily member 10B (Homo sapiens) (UniProt O14763); assay: viability loss of caspase-8 NB7 cells with TRAIL – with/without TRAIL, luminescence panel, confirmation (AID 651596; in the data active means activity above about 50%); settings: NB7 neuroblastoma + caspase-8, TRAIL sensitization, NB7 Caspase-8, with TRAIL, mean of runs, at 10 µM, stronger effect = higher value
# Chain of Tumor necrosis factor receptor superfamily member 10B (Homo sapiens) (O14763 whole entry, looked up): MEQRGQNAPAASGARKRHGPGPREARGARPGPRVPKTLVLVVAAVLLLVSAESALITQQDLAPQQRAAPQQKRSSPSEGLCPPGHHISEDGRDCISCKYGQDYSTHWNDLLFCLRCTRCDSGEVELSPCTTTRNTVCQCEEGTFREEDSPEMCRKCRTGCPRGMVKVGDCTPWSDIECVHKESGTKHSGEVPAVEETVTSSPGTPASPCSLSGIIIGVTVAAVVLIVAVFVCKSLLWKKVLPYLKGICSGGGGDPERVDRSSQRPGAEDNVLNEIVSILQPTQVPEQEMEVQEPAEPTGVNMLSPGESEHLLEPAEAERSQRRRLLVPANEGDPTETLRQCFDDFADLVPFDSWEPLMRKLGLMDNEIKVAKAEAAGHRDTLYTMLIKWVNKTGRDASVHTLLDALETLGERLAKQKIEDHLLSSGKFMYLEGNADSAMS
# [9] = as above; settings: NB7 neuroblastoma + caspase-8, without TRAIL, NB7 Caspase-8, without TRAIL, mean of runs, at 10 µM
# [10] = target: Tumor necrosis factor receptor superfamily member 10B (Homo sapiens) (UniProt O14763); assay: compound enhancement of TRAIL-induced cell killing – NB7 cells plus caspase-8, luminescence, panel, dose response (AID 652002); settings: NB7 neuroblastoma +caspase-8, TRAIL sensitization, luminescence viability, NB7+Caspase-8, with TRAIL, run 1; at 12.5 µM (top of the series)
# [11] = target: Tumor necrosis factor receptor superfamily member 10B (Homo sapiens) (UniProt O14763); assay: as above; settings: NB7 neuroblastoma +caspase-8, TRAIL sensitization, luminescence viability, NB7+Caspase-8, with TRAIL, run 2; at 12.5 µM (top of the series)
# [12] = as above; settings: NB7 neuroblastoma +caspase-8, no TRAIL, compound-alone cytotoxicity counter-screen, luminescence viability, NB7+Caspase-8, run 1; at 12.5 µM (top of the series)
# [13] = as above; settings: NB7 neuroblastoma +caspase-8, no TRAIL, compound-alone cytotoxicity counter-screen, luminescence viability, NB7+Caspase-8, run 2; at 12.5 µM (top of the series)
# [14] = tested on: Rat fibroblasts (CREF); assay: inhibition of PEG-3 promoter-driven reporter – cell-based, HeLa, luciferase, CREF/GAPDH counter-screen panel, dose response (AID 624167); settings: CREF/GAPDH counter-screens; run 1, dose range 1, at 100 µM (top of the series)
# [15] = tested on: Rat fibroblasts (CREF); assay: as above; settings: CREF/GAPDH counter-screens; run 2, dose range 1, at 100 µM (top of the series)
# [16] = inhibition of PEG-3 promoter luciferase signal – cell-based, HeLa, luciferase reporter, single concentration, confirmation (AID 602417;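 active means at 20 µM dose, 40% or more inhibition averaged across four replicates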); settings: HeLa PEG-Prom luciferase reporter, luminescence, overnight; at 20 µM; stronger effect = higher value
# [17] = NFkB reporter suppression in cystic fibrosis bronchial cells – cell-based, uHTS hits, panel, cytotoxicity readout, dose response (AID 624344); settings: CF bronchial epithelial cells, PAF-induced NFkB reporter inhibition, with PAF, run 1; at 79 µM (top of the series)
# [18] = as above; settings: CF bronchial epithelial cells, PAF-induced NFkB reporter inhibition, with PAF, run 2; at 79 µM (top of the series)
smiles,measurement,setting,value
O=c1c2ccccc2nc(CSc2ncnc3nc[nH]c23)n1-c1ccc(Cl)c(Cl)c1,inhibition,[1],-43.1%
same,inhibition,[2],33.8%
COc1ccccc1N=C1SCCCN1C,thermal shift relative to vanadate control,[3],-0.51% (inactive)
CC(=CCOc1ccc2ccc(=O)oc2c1)C1=CC(=O)C(C)(C)O1,inhibition,[4],-46% (inactive)
same,inhibition,[5],44.2% (active)
same,inhibition,[6],90.3% (active)
O=C1NC(=O)N(Cc2ccco2)C(=O)/C1=C/C=C/c1ccco1,inhibition,[1],102%
same,inhibition,[2],102%
O=[N+]([O-])c1cc(F)c(N2CCCCCC2)cc1N1CCNCC1,inhibition,[1],99.4%
same,inhibition,[2],101%
O=Cc1cn(Cc2ccc(F)cc2)c2ccccc12,inhibition,[1],26.6%
same,inhibition,[2],60.7%
C[C@]12CC[C@H]3[C@@H](CC[C@]4(O)C[C@@H](O)CC[C@]34C=O)[C@@]1(O)CC[C@@H]2C1=CC(=O)OC1,inhibition,[7],28% (active)
COc1cccc(C2CC3C(=O)C=CC2N3Cc2ccccc2)c1 (stereo not drawn),inhibition,[1],101%
same,inhibition,[2],100%
Cc1[nH]c2ccc(OC(F)(F)F)cc2c1CCNCc1cccc([N+](=O)[O-])c1,inhibition,[1],101%
same,inhibition,[2],101%
CCOC(=O)c1cccc(-[n+]2c(-c3ccccc3)cc(-c3ccccc3)cc2-c2ccccc2)c1,inhibition,[7],33.2% (active)
same,activity,[8],49.7%
same,activity,[9],44%
same,"activity, % sensitization",[10],6.7%
same,"activity, % sensitization",[11],9.91%
same,"activity, % sensitization",[12],9.79%
same,"activity, % sensitization",[13],5.11%
Cn1cccc1/C=C1/C(=O)NC(=S)N(Cc2ccc(F)cc2)C1=O,inhibition,[1],101%
same,inhibition,[2],100%
O=Cc1cn(Cc2ccc(Br)cc2)c2ccccc12,inhibition,[1],41.6%
same,inhibition,[2],72.9%
O=C1NC(=S)NC(=O)C1=Cc1cccn1-c1ccc(O)cc1,inhibition,[1],100%
same,inhibition,[2],101%
Cc1cccc(-n2c(O)c(/C=C3/C(c4ccccc4)=Nc4ccccc43)c(=O)[nH]c2=O)c1,inhibition,[7],35.8% (active)
O=C(CSC1c2ccccc2-c2ccccc21)N/N=C/c1ccccc1O,inhibition,[7],27.7% (active)
same,inhibition,[1],79.8%
same,inhibition,[2],66.1%
same,inhibition,[14],64.9%
same,inhibition,[15],74.1%
O=[N+]([O-])c1ccc(NC2CCN(Cc3ccccc3)CC2)c2ccncc12,inhibition,[1],102%
same,inhibition,[2],99%
O=Cc1cn(Cc2ccc([N+](=O)[O-])cc2)c2ccccc12,inhibition,[1],1.6%
same,inhibition,[2],29.8%
CC1(C)Cc2c(C#N)c(N3CCNCC3)nc(-c3ccco3)c2CS1,inhibition,[16],68.9% (active)
same,inhibition,[1],101%
same,inhibition,[2],101%
COc1ccc(C(c2nnnn2-c2c(C)cccc2C)N2CCC(n3c(=O)[nH]c4ccccc43)CC2)cc1 (stereo not drawn),inhibition,[1],63.7%
same,inhibition,[2],63.1%
NC(N)=N/N=C/c1ccc(N(c2ccccc2)c2ccccc2)cc1,inhibition,[7],29.9% (active)
same,activity,[8],75.5%
same,activity,[9],97.2%
O=C1NC2C(=CC(O)C(O)C2O)c2cc3c(c(O)c21)OCO3 (stereo not drawn),inhibition,[1],99.4%
same,inhibition,[2],94.9%
c1ccc(-c2cc(-c3ccccc3)[n+](-c3ccccc3)c(-c3ccccc3)c2)cc1,inhibition,[1],98.2%
same,inhibition,[2],99.1%
CNCC(O)c1cc(OCc2ccccc2)c(OCc2ccccc2)cc1F (stereo not drawn),inhibition,[1],102%
same,inhibition,[2],102%
C[C@]12CC[C@H](O)C[C@H]1CC[C@@H]1[C@@H]2C[C@@H](O)[C@]2(C)[C@@H](C3=CC(=O)OC3)CC[C@]12O,inhibition,[7],34% (active)
same,activity,[8],86.5%
same,activity,[9],85.4%
COc1ccc(-n2nnnc2C(C2CC2)N2CCC(n3c(=O)[nH]c4ccccc43)CC2)cc1 (stereo not drawn),inhibition,[1],93.8%
same,inhibition,[2],95.7%
CC(C)(C)n1nnnc1C(CCc1ccccc1)N1CCC(n2c(=O)[nH]c3ccccc32)CC1 (stereo not drawn),inhibition,[1],86.4%
same,inhibition,[2],92.6%
COc1ccc(-n2c(/C=C/c3ccc(O)c(OC)c3)nc3ccccc3c2=O)cc1,inhibition,[1],101%
same,inhibition,[2],92.7%
O=Cc1cn(Cc2cccc(F)c2)c2ccccc12,inhibition,[1],50.1%
same,inhibition,[2],75.9%
COc1ccc(-n2nnnc2C(c2cccc3ccccc23)N2CCC(n3c(=O)[nH]c4ccccc43)CC2)cc1 (stereo not drawn),inhibition,[4],14.7% (inactive)
O=C(O)CCn1cc(C=C2C(=O)NC(=S)NC2=O)c(-c2cccc(Br)c2)n1,thermal shift relative to vanadate control,[3],-19.9% (inactive)
Brc1ccc(-[n+]2c(-c3ccccc3)cc(-c3ccccc3)cc2-c2ccccc2)cc1,inhibition,[7],24.1% (active)
same,activity,[8],73%
same,activity,[9],63%
O=c1[nH]c(=O)n(CCc2ccc(F)cc2)c(O)c1/C=N/N1CCCCC1,thermal shift relative to vanadate control,[3],-3.71% (inactive)
O=C1NC(=O)N(Cc2ccc(F)cc2)C(=O)/C1=C\C=C\c1ccco1,inhibition,[1],98.2%
same,inhibition,[2],99.4%
COc1ccc(-n2nnnc2C(c2cccc(OC)c2OC)N2CCC(n3c(=O)[nH]c4ccccc43)CC2)cc1 (stereo not drawn),inhibition,[17],99.3%
same,inhibition,[18],97.4%
CC(=O)OC1(C)CC(C)C(=O)C(C(O)CC2CC(=O)NC(=O)C2)C1 (stereo not drawn),inhibition,[1],96.1%
same,inhibition,[2],94.4%
same,inhibition,[14],61.8%
same,inhibition,[15],56.4%
same,inhibition,[17],117%
same,inhibition,[18],108%
O=C1NC(=O)N(Cc2ccccc2)C(=O)/C1=C\C=C\c1ccco1,inhibition,[1],94.5%
same,inhibition,[2],98.5%
